Active and inactive are the calls of the source.
assay: CREB reporter modulators without forskolin, primary screen, cell-based, PC12, CRE-LacZ reporter, unstimulated (AID 1145); conditions: no forskolin, luminescence, 4.5 h, higher = more signal, called active from +8 up or from −8 down

z-score, inactive:
O=C1O[C@H](c2ccccc2)[C@H](c2ccccc2)N2[C@H]1[C@@H](C(=O)O)[C@]1(C(=O)Nc3ccccc31)[C@H]2c1ccc(OCCO)cc1 0.739
O=C1c2ccccc2[C@@]2(Cc3ccccc3N(CC(F)(F)F)C2=O)[C@H](c2ccc(CO)cc2)N1Cc1ccccc1 -0.258
COCCCNC(=O)[C@@]1(Cc2ccccc2I)c2ccccc2C(=O)N(C2CCCCC2)[C@H]1c1ccc(CO)cc1 0.468
COCCOC(=O)N1C(=O)[C@@]2(c3cc(C#CC4(O)CCCCCC4)ccc31)[C@H](C(N)=O)[C@H]1C(=O)O[C@H](c3ccccc3)[C@H](c3ccccc3)N1[C@@H]2c1ccc(OCCO)cc1 0.362
CCCNC(=O)[C@@]1(Sc2ccc(C)cc2)CC(=O)N(Cc2cc(C(F)(F)F)cc(C(F)(F)F)c2)[C@@H]1c1ccc(CO)cc1 -0.554
C=C(CCCC)/C(=C/C[C@@H](OC(C)=O)c1cccc(OCCO)c1)c1cc(C(=O)OC)ccc1OC 4.5
Cc1cccc([C@H]2C[C@H]3C(Br)=C[C@@]2(CO)C(=O)[C@]32CO2)c1 -0.595
CCCCN1CC=CC23O[C@@H]4/C=C\CCCOC(=O)C4[C@H]2C(=O)N(CCCCCCO)[C@@H]3C1=O (some centres not stated) 0.475
C=CCNC(=O)[C@@H]1[C@H]2C(=O)O[C@H](c3ccccc3)[C@H](c3ccccc3)N2[C@H](c2ccc(OCCO)cc2)[C@@]12C(=O)N(C(=O)OCCOC)c1ccccc12 0.712
COc1ccc(C(=O)Nc2ccc(CN3C(=O)[C@]4(O[C@H](CC(=O)N(CCO)Cc5ccccc5)[C@@H]([Si](C)(C)c5ccc(OC)cc5)[C@@H]4C)c4ccccc43)cc2)cc1 0.339
COC(=O)Cn1c(C(=O)N(C)C)cc2c1C[C@H]1CN(C(=O)c3ccccc3)[C@@](Cc3ccccc3)(C(=O)OC)[C@@H]21 -0.189
CO[C@H]1O[C@H](CO)[C@@H](OC(=O)Nc2cccc(F)c2)[C@H](OC(=O)Nc2ccc3c(c2)OCO3)[C@@H]1OC(=O)Nc1ccc2c(c1)OCO2 -0.207
COC(=O)[C@@]1(Cc2ccc(F)cc2)[C@H]2c3cc(C(=O)N(C)C)n(Cc4cccc5ccccc45)c3C[C@H]2CN1C(=O)c1ccccc1 0.0075
CCOC(=O)C[C@H]1[C@H](OC(=O)Cc2ccc3c(c2)OCO3)[C@@H](NC(=O)CC(C)C)c2cc(OCCCO)ccc2N1C(=O)c1ccc2ccccc2n1 7.92
O=C1O[C@H](c2ccccc2)[C@H](c2ccccc2)N2[C@H]1[C@@H](C(=O)N1CCN(c3ncccn3)CC1)[C@]1(C(=O)Nc3ccc(C#CC4(O)CCCCCC4)cc31)[C@H]2c1ccc(O)cc1 -0.258
COC(=O)C[C@H]1O[C@]2(C(=O)N(C)c3ccccc32)[C@@H](C)[C@@H]1[Si](C)(C)c1ccccc1 -0.141

assay: CREB reporter modulators under forskolin, primary screen, cell-based, PC12, CRE-LacZ reporter, forskolin-stimulated (AID 1146); conditions: luminescence, 4.5 h, higher = more signal, called active from +8 up or from −8 down;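 further: PC12 cells with 6xCRE LacZ reporter stimulated by forskolin 10 µM; beta-galactosidase reporter signal reflecting CREB driven transcription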

z-score, active:
CCOC(=O)C1=CC[C@@H](c2ccccc2)N(S(=O)(=O)c2ccc(C)cc2)[C@@H]1C#N 40.6

z-score, inactive:
CCCC[C@@H](O)C1=C(C)Cn2c(=O)n(-c3ccccc3)c(=O)n2[C@H]1CO -0.844
CCOC(=O)C[C@H]1[C@H](OC(=O)c2cc3ccccc3oc2=O)[C@@H](NC(=O)Cc2ccc(OC)cc2)c2cc(OCCCO)ccc2N1C(=O)Cc1ccc(OC)cc1 -1.59
COC(=O)C1=CC(CCCO)=CC(c2ccc(CN3CCCC3)cc2)N(C)C=C1C(=O)OC (configuration not stated) -0.0736
CCOC(=O)C[C@H]1[C@H](OC(=O)c2ccc(-c3ccccc3)cc2)[C@@H](NC(=O)c2ccc(-c3ccccc3)cc2)c2cc(OCCCO)ccc2N1C(=O)c1ccccc1 0.659
COc1ccc(C(=O)Nc2cccc(CN3C(=O)[C@]4(O[C@H](CC(=O)N(CCO)Cc5ccccc5)[C@@H]([Si](C)(C)c5ccc(OC)cc5)[C@@H]4C)c4ccccc43)c2)cc1 -1.33
O=C(N1CCOCC1)[C@]1(CCS(=O)(=O)c2ccccc2)N=C(c2ccc(OCCCO)cc2)O[C@@H]1c1ccccc1 0.711
CC(C)c1ccc(NN2C(C(O)c3ccccc3)C=CC3C(=O)N(c4ccccc4)C(=O)C32)cc1 (configuration not stated) -0.0336
COc1ccc([Si](C)(C)[C@H]2[C@H](CC(=O)N3CCC[C@H]3CO)O[C@@]3(C(=O)N(C)c4c(Br)cc(C)cc43)[C@@H]2C)cc1 1.09
COCCCNC(=O)[C@]1(Cc2ccccc2N=[N+]=[N-])N=C(c2ccc(OCCCO)cc2)O[C@@H]1c1ccccc1 -1.66
[N-]=[N+]=NCc1ccccc1[C@H]1OC(c2ccc(OCCCO)cc2)=N[C@@]1(Cc1ccccc1N=[N+]=[N-])C(N)=O -0.697
C=CC[C@]1(C(=O)NCC(O)CO)N=C(c2ccc(OCCCO)cc2)O[C@H]1c1ccccc1CN=[N+]=[N-] (some centres not stated) -0.163
C[C@]1(C(=O)NC2CC2)c2ccccc2C(=O)N(Cc2cc(F)cc(C(F)(F)F)c2)[C@H]1c1ccc(CO)cc1 0.864
CC(C)N1CC=CC23O[C@@H]4/C=C\CCCOC(=O)C4[C@H]2C(=O)N(C(C)CO)[C@@H]3C1=O (some centres not stated) -0.869
CCOC(=O)C[C@H]1[C@H](OC(=O)c2ccccc2-c2ccccc2)[C@@H](NC(=O)CC(C)C)c2cc(OCCCO)ccc2N1C(=O)c1ccccc1 -0.103
CN(C)CCCCNC(=O)[C@H]1C[C@H]2C(=O)N[C@@H](CCCCN(C)C)C(=O)N2[C@H]1c1ccc(O)cc1 -0.252
CC(CO)N1C(=O)[C@@H]2[C@H]3C(=O)OCC=C[C@H]3OC23C=CCN(c2ccc4ccccc4c2)C(=O)[C@@H]13 (some centres not stated) -0.702
CC(C)N1C(=O)[C@@]2(Cc3ccccc31)c1ccccc1C(=O)N(Cc1ccccc1)[C@H]2c1ccc(CO)cc1 0.467
COc1ccc([Si](C)(C)[C@@H]2[C@@H](CC(=O)N(CCO)Cc3ccccc3)O[C@]3(C(=O)N(Cc4cccc(I)c4)c4ccccc43)[C@H]2C)cc1 -1.11
CO[C@H]1O[C@H](CO)[C@@H](OC(=O)CCc2ccccc2)[C@@H]2OC(=O)[C@@H](Cc3ccc4ccccc4c3)C/C=C/C[C@H](Cc3ccc4ccccc4c3)C(=O)O[C@@H]12 0.336
O=C1O[C@H](c2ccccc2)[C@H](c2ccccc2)N2[C@H]1[C@@H](C(=O)O)[C@]1(C(=O)Nc3ccccc31)[C@H]2c1ccc(OCCO)cc1 0.727
O=C1c2ccccc2[C@@]2(Cc3ccccc3N(CC(F)(F)F)C2=O)[C@H](c2ccc(CO)cc2)N1Cc1ccccc1 -0.616
COCCCNC(=O)[C@@]1(Cc2ccccc2I)c2ccccc2C(=O)N(C2CCCCC2)[C@H]1c1ccc(CO)cc1 -0.175
COCCOC(=O)N1C(=O)[C@@]2(c3cc(C#CC4(O)CCCCCC4)ccc31)[C@H](C(N)=O)[C@H]1C(=O)O[C@H](c3ccccc3)[C@H](c3ccccc3)N1[C@@H]2c1ccc(OCCO)cc1 0.0846
CCCNC(=O)[C@@]1(Sc2ccc(C)cc2)CC(=O)N(Cc2cc(C(F)(F)F)cc(C(F)(F)F)c2)[C@@H]1c1ccc(CO)cc1 0.448
C=C(CCCC)/C(=C/C[C@@H](OC(C)=O)c1cccc(OCCO)c1)c1cc(C(=O)OC)ccc1OC 1.48
Cc1cccc([C@H]2C[C@H]3C(Br)=C[C@@]2(CO)C(=O)[C@]32CO2)c1 3.9
CCCCN1CC=CC23O[C@@H]4/C=C\CCCOC(=O)C4[C@H]2C(=O)N(CCCCCCO)[C@@H]3C1=O (some centres not stated) -0.34
C=CCNC(=O)[C@@H]1[C@H]2C(=O)O[C@H](c3ccccc3)[C@H](c3ccccc3)N2[C@H](c2ccc(OCCO)cc2)[C@@]12C(=O)N(C(=O)OCCOC)c1ccccc12 -0.477
COc1ccc(C(=O)Nc2ccc(CN3C(=O)[C@]4(O[C@H](CC(=O)N(CCO)Cc5ccccc5)[C@@H]([Si](C)(C)c5ccc(OC)cc5)[C@@H]4C)c4ccccc43)cc2)cc1 -0.221
COC(=O)Cn1c(C(=O)N(C)C)cc2c1C[C@H]1CN(C(=O)c3ccccc3)[C@@](Cc3ccccc3)(C(=O)OC)[C@@H]21 -0.637
CO[C@H]1O[C@H](CO)[C@@H](OC(=O)Nc2cccc(F)c2)[C@H](OC(=O)Nc2ccc3c(c2)OCO3)[C@@H]1OC(=O)Nc1ccc2c(c1)OCO2 -0.41
COC(=O)[C@@]1(Cc2ccc(F)cc2)[C@H]2c3cc(C(=O)N(C)C)n(Cc4cccc5ccccc45)c3C[C@H]2CN1C(=O)c1ccccc1 0.287
CCOC(=O)C[C@H]1[C@H](OC(=O)Cc2ccc3c(c2)OCO3)[C@@H](NC(=O)CC(C)C)c2cc(OCCCO)ccc2N1C(=O)c1ccc2ccccc2n1 0.812
O=C1O[C@H](c2ccccc2)[C@H](c2ccccc2)N2[C@H]1[C@@H](C(=O)N1CCN(c3ncccn3)CC1)[C@]1(C(=O)Nc3ccc(C#CC4(O)CCCCCC4)cc31)[C@H]2c1ccc(O)cc1 -0.296
COC(=O)C[C@H]1O[C@]2(C(=O)N(C)c3ccccc32)[C@@H](C)[C@@H]1[Si](C)(C)c1ccccc1 -0.477

— PubChem BioAssay
